The nature of assay [1]: compounds altering circadian rhythm period length – cell-based, LOPAC library, luminescence reporter (AID 2774).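 Further: values are relative to mean of DMSO wells on each plate.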 Conditions: circadian reporter cells, at 7 µM, actives lie on both sides.
In assay [2] the test system is Hepatitis C virus NS3 helicase. Description: blockers of NS3h binding to ssDNA – biochemical, fluorescence polarization, LOPAC1280 library, primary screen (AID 687035; in the data active means inhibition above about 37%). To be noted: Purified HCV NS3 helicase, Cy5-dT15 ssDNA binding fluorescence polarization; stronger effect = higher value; concentration not given here.
Assay [3] is described as follows: compounds altering Cy5-DNA-NS3h complex signal – biochemical, LOPAC1280, artefact control for HCV NS3 helicase inhibitor project (AID 687037). To be noted: Cy5-DNA-NS3h complex fluorescence interference counterscreen. A general note: Counterscreens check selectivity or assay interference.
Assay [4] concerns Aerobactin synthetase IucA (Klebsiella pneumoniae). Briefly: inhibition of K. pneumoniae IucA enzyme – biochemical, Tocris library, absorbance (AID 1345561).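 Further: 100% = enzyme without compound and 0% = no enzyme.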 To be noted: purified IucA enzyme assay, absorbance (OD) read-out; stronger effect = lower value;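 tested at 8 µM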.
The nature of assay [5]: viability loss with induced miR-34 in A549 – imaging, A549 dox-inducible miR-34, nuclei and caspase counts, primary screen (AID 1347080;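 active means compounds whose cell count with miR-34 switched on is under 0.7 times the count with it off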). Conditions: A549 miR-34 inducible, Hoechst nuclei count, 48 h.
The nature of assay [6]: blockers of cellular phospholipid synthesis – cell-based, LOPAC library, screen 4, primary screen (AID 1347384). To be noted: animal cells, phospholipid biosynthesis inhibition screen; at 10 µM.
Assay [7] in a line: galactose survival enhancers in mitochondrial complex I cybrids – cell-based, galactose medium, ATP luminescence, primary screen (AID 1645843;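 active means z-score of at least 1.8 in each of two replicates, scored against plate mean and spread of sample wells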;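 further: positive z means more ATP and so rescue of galactose-driven cybrid death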). Conditions: complex I mutant cybrid cells, 72 h, stronger effect = higher value.
Assay [8] is described as follows: compounds altering viability of human ES cells (AID 493140).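 Further: cells exposed to compounds for four days before counting.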 Conditions: human embryonic stem cell survival screen; stronger effect = higher value.
A short description of assay [9]: chitosan synthesis blockers in C. neoformans – flow cytometry, Cibacron Brilliant Red staining (AID 1347148).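 Further: compound exposure lasted three days at 37 degrees C.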 Conditions: Cryptococcus neoformans chitosan, stronger effect = lower value; at 10 µM unless noted. Background: In flow cytometry, cells or beads pass a laser one at a time.
The nature of assay [10]: MELAS cybrid and Rieske KO viability enhancers – cell-based, MELAS cybrids, Rieske KO mouse fibroblasts, CellTiter-Glo, primary screen (AID 1508586;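 active means mean z-score across replicates of 1.96 or higher in either the MELAS or the Rieske mutant cell line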;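 further: z relative to plate mean and SD of compound and empty wells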). To be noted: low glucose. A general note: Cellular ATP, detected with luciferase, serves as a proxy for viable cell number.
Assay [11] is described as follows: P. berghei load reduction in hepatocytes – cell-based, HepG2, luciferase luminescence, HepG2 viability, primary screen (AID 624349; in the data active means parasite load remaining mostly below about 12%, no sharp cut-off; inactive means mostly above about 10%;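 further: 100% = mean of DMSO negative control wells on the same plate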). Conditions: P. berghei liver stage in HepG2, luciferase luminescence, concentration not given here; parasite load remaining: stronger effect = lower value; viability: measured here: HepG2 viability without parasites.
Setting [12] is: stronger effect = lower value, cell number ratio, induced over uninduced.
[13] abbreviates: measured here: relative caspase fold change +Dox/-Dox.
Where [14] appears, read: measured here: total cells with miR-34 induction, stronger effect = lower value.
Setting [15] is: measured here: total cells without miR-34 induction.

Each structure is given as a SMILES string. “And” between values parts separate entries of the source, which are not always exact repeats. Equal entries are not always repeated. The source made the active and inactive calls. Unless noted, how the calls were made is not given here.

The record followed here is PubChem BioAssay.

Consider `Oc1cc2c(cc1O)C(c1ccccc1)CNCC2` (stereo unspecified), for which the period change in assay [1] was 0.125 h (inactive). For the same molecule, the inhibition in [2] was -3% (inactive). Besides, the fluorescence ratio (interference) in assay [3] is 1 (inactive). In addition, the remaining activity in [4] is 113% (inactive). Also, the fold change was 0.993 (inactive) and 0.954 (inactive) in [5] (setting [12]); 1.37 and 0.889 in assay [5] (setting [13]). In addition, the cell count in assay [5] (setting [14]) is 10500 and 10200; in assay [5] (setting [15]), 10600. Further, the result in assay [6] was inactive. Besides, the z-score in [7] is 0.58 (inactive) and 0.48 (inactive).
`CCCCCCCC/C=C\CCCCCCCC(=O)NCCc1ccc(O)c(O)c1`: the period change in [1] is 0.16 h (inactive). For the same molecule, in assay [8], the survival is 98 (inactive). Also, the inhibition in assay [2] is -3% (inactive). Besides, in assay [3], the fluorescence ratio (interference) is 1 (inactive). The remaining activity in [4] is 113% (inactive). Besides, the fold change in [5] (setting [12]) was 0.822 (inactive) and 1.01 (inactive) and 1 (inactive); in [5] (setting [13]), 1.55 and 1.58 and 0.782. The cell count in [5] (setting [14]) was 4510 and 5800 and 5520; in [5] (setting [15]) it was 5490 and 5740 and 5510. Moreover, in [6], the result was inactive. The z-score in [7] is -1.38 (inactive) and -0.82 (inactive).
For `O=C1C(SCCO)=C(SCCO)C(=O)c2ccccc21`, the period change in assay [1] is -0.12 h (inactive). In [2], the inhibition was -3% (inactive). In addition, the fluorescence ratio (interference) in assay [3] was 1 (inactive). The remaining activity in assay [4] was 112% (inactive). Moreover, the fold change in assay [5] (setting [12]) is 1.25 (inactive) and 0.776 (inactive) and 0.848 (inactive); in assay [5] (setting [13]), 0.902 and 1.05 and 1.12. Also, the cell count was 1490 and 1050 and 1210 in assay [5] (setting [14]); 1190 and 1350 and 1420 in assay [5] (setting [15]). For the same molecule, the fold fluorescence in assay [9] is 6.37 [at 161.1 µM] (inactive). Besides, the molecule was called inactive in [6]. The z-score in assay [7] was -1.04 (inactive) and -0.82 (inactive).
Consider `O=C1CCc2c(ccc3ccccc23)O1`, for which, in [4], the remaining activity was 100% (inactive). Further, the fold change in assay [5] (setting [12]) was 0.939 (inactive) and 0.91 (inactive); in [5] (setting [13]), 0.854 and 0.797. The cell count was 5380 and 8760 in [5] (setting [14]); 5730 and 9620 in assay [5] (setting [15]). Also, in [9], the fold fluorescence was 3.79 [at 252.2 µM] (inactive). Besides, in assay [7], the z-score is -0.32 (inactive).
Consider `COC(=O)c1c(C)[nH]c(C)c1C(=O)c1ccccc1Cc1ccccc1`, for which the period change in [1] is 0.045 h (inactive). The inhibition in assay [2] is -1% (inactive). Besides, the fluorescence ratio (interference) in [3] was 1 (inactive). Moreover, in assay [4], the remaining activity is 110% (inactive). Moreover, the fold change in assay [5] (setting [12]) was 0.994 (inactive) and 1.2 (inactive) and 0.953 (inactive); in assay [5] (setting [13]), 0.778 and 0.775 and 0.777. The cell count in assay [5] (setting [14]) is 7970 and 5070 and 7630; in [5] (setting [15]), 8020 and 4240 and 8010. The fold fluorescence in assay [9] is 5.89 [at 143.9 µM] (inactive). Also, the call in [6] was inactive. For the same molecule, the z-score in assay [7] was -0.58 (inactive) and -0.485 (inactive).
For `Clc1cccc(Nc2nnc(-c3ccccc3)c3ccccc23)c1`, the remaining activity in assay [4] was 100% (inactive). Further, the fold change in assay [5] (setting [12]) is 0.991 (inactive) and 0.925 (inactive); in [5] (setting [13]) it was 0.939 and 0.863. In addition, the cell count was 1790 and 6180 in [5] (setting [14]); 1810 and 6680 in assay [5] (setting [15]). Further, in assay [9], the fold fluorescence was 8.57 [at 150.7 µM] (inactive). In addition, in [7], the z-score was -1.22 (inactive).
With `CCCCCCN(CCCCCC)C(=O)Cc1c(-c2ccc(F)cc2)[nH]c2ccccc12`, the period change in [1] was -0.08 h (inactive). The inhibition in assay [2] is 1% (inactive). In addition, the fluorescence ratio (interference) in assay [3] is 1 (inactive). Besides, the remaining activity in assay [4] is 100% (inactive). In addition, the fold change is 1.29 (inactive) and 0.933 (inactive) in [5] (setting [12]); 1.15 and 0.997 in [5] (setting [13]). The cell count in assay [5] (setting [14]) is 5020 and 4030; in assay [5] (setting [15]), 3880 and 4320. Moreover, the molecule was classed as inactive in assay [6]. The z-score in [7] was -1.04 (inactive) and -1.23 (inactive).
On to `CC(C)(C)n1nc(-c2ccc(Cl)cc2)c2c(N)ncnc21`, for which the survival in assay [8] is 53.1 (inactive). Further, the remaining activity in assay [4] was 92.2% (inactive). Moreover, the fold change in assay [5] (setting [12]) is 1.17 (inactive) and 0.851 (inactive) and 0.882 (inactive); in assay [5] (setting [13]) it was 0.727 and 0.97 and 0.665. For the same molecule, the cell count in assay [5] (setting [14]) was 797 and 2420 and 4980; in assay [5] (setting [15]) it was 682 and 2850 and 5640. The fold fluorescence in assay [9] was 4.87 [at 165.7 µM] (inactive). Further, the z-score in assay [10] (MELAS cybrid survival, CellTiter-Glo 48 h, stronger effect = higher value) was 0.749 (inactive); in [10] (Rieske KO mouse fibroblast survival, CellTiter-Glo 72 h), -0.167; in assay [7] it was 1.28 (inactive).
Take `O=C1Cc2c([nH]c3ccc(Br)cc23)-c2ccccc2N1`: the period change in assay [1] was -0.835 h (active). In addition, in assay [11], the parasite load remaining is 33% (inactive). Moreover, the viability in assay [11] was 64.2%. The inhibition in assay [2] was 1% (inactive). Further, the fluorescence ratio (interference) in assay [3] is 1 (inactive). Also, in [4], the remaining activity was 115% (inactive). The fold change in assay [5] (setting [12]) was 1.11 (inactive) and 0.922 (inactive) and 1.05 (inactive); in assay [5] (setting [13]) it was 0.981 and 0.403 and 0.535. The cell count was 4020 and 4080 and 1060 in assay [5] (setting [14]); 3640 and 4430 and 1010 in assay [5] (setting [15]). Besides, in [6], the result was inactive. Moreover, the z-score in [7] was -0.785 (inactive) and -0.43 (inactive).
`CCN(CC)CCCCNc1ncc2cc(-c3c(Cl)cccc3Cl)c(NC(=O)NC(C)(C)C)nc2n1`: the remaining activity in [4] was 131% (inactive). In addition, the fold change in assay [5] (setting [12]) was 0.841 (inactive) and 1.42 (inactive); in [5] (setting [13]), 1.06 and 1.08. The cell count in assay [5] (setting [14]) was 938 and 569; in assay [5] (setting [15]) it was 1110 and 401. Besides, in assay [6], the outcome was inactive. Further, in assay [7], the z-score is -0.7 (inactive) and -1 (inactive).
Take `CCn1c(=O)[nH]c2cc(Cl)c(Cl)cc21`: in [1], the period change is 0.01 h (inactive). The inhibition in assay [2] was -2% (inactive). Besides, the fluorescence ratio (interference) in assay [3] is 1 (inactive). Moreover, the remaining activity in assay [4] is 114% (inactive). Besides, the fold change in assay [5] (setting [12]) is 0.936 (inactive) and 0.878 (inactive); in assay [5] (setting [13]) it was 1.34 and 0.845. For the same molecule, the cell count is 8830 and 7930 in assay [5] (setting [14]); 9440 and 9020 in [5] (setting [15]). Also, the result in assay [6] was inactive. Moreover, in [7], the z-score was 0.275 (inactive) and 0.885 (inactive).
As for `COC1(C2=NCCN2)COc2ccccc2O1` (stereo unspecified), the period change in assay [1] is 0.04 h (inactive). In addition, the inhibition in [2] was -3% (inactive). In assay [3], the fluorescence ratio (interference) was 0.9 (inactive). The remaining activity in assay [4] is 126% (inactive). Further, the fold change was 0.986 (inactive) and 0.983 (inactive) in assay [5] (setting [12]); 1.8 and 0.411 in [5] (setting [13]). For the same molecule, the cell count in [5] (setting [14]) was 10100; in assay [5] (setting [15]), 10300 and 10200. For the same molecule, in assay [6], the molecule was called inactive. Besides, in assay [7], the z-score was -0.135 (inactive) and -0.24 (inactive).
Consider `C[C@H](NC(=O)/C(C#N)=C/c1ccc(O)c(O)c1)c1ccccc1`, for which the period change in [1] was 0.035 h (inactive). In addition, in assay [2], the inhibition was -1% (inactive). In addition, in assay [3], the fluorescence ratio (interference) is 1 (inactive). In assay [4], the remaining activity is 111% (inactive). Moreover, the fold change in assay [5] (setting [12]) was 0.957 (inactive) and 0.876 (inactive); in assay [5] (setting [13]), 2.11 and 1.78. The cell count in assay [5] (setting [14]) was 6810 and 7420; in assay [5] (setting [15]) it was 7120 and 8470. Also, the outcome in assay [6] was inactive. In assay [7], the z-score is -1 (inactive) and -0.545 (inactive).
For the molecule `O=C(O)C1=CCCN(CCON=C(c2ccccc2)c2ccccc2)C1`, in assay [1], the period change was -0.05 h (inactive). Further, the inhibition in [2] is 1% (inactive). Further, the fluorescence ratio (interference) in assay [3] was 1 (inactive). The remaining activity in assay [4] is 122% (inactive). The fold change is 1.08 (inactive) and 0.953 (inactive) in assay [5] (setting [12]); 0.8 and 1.02 in assay [5] (setting [13]). Moreover, the cell count is 9470 and 9840 in assay [5] (setting [14]); 8800 and 10300 in [5] (setting [15]). Moreover, the molecule was called inactive in assay [6]. The z-score in assay [7] is 0.145 (inactive) and -0.05 (inactive).

Broadly, the inhibition is the drop in the measured response relative to a control, in per cent. Broadly, the remaining activity is the signal under treatment as a percentage of the control signal. In general, viability refers to the share of living cells, or the viability signal relative to a control.
